Results with a measured potency or affinity are listed apart. Active and inactive are the calls of the source.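 The calls were made as follows: active = absorbance falls by 30% or more versus neutral controls, with a potency fitted within twice the top valid dose; inconclusive = no clear call, values can overlap the other calls; inactive = change opposite to expected direction, plus the rest.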
biological target: Protein disulfide-isomerase (Homo sapiens) (UniProt P07237); experiment: inhibition of PDI-driven insulin aggregation – biochemical, turbidity, absorbance, cherry-picked samples, dose response (AID 602350); conditions: recombinant PDI insulin aggregation, absorbance 650 nm, 90 min; series mostly up to 19.5 µM;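 also: 0% = neutral controls and -100% = rutin hydrate positive control wells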
Sequence (P07237 whole entry, looked up): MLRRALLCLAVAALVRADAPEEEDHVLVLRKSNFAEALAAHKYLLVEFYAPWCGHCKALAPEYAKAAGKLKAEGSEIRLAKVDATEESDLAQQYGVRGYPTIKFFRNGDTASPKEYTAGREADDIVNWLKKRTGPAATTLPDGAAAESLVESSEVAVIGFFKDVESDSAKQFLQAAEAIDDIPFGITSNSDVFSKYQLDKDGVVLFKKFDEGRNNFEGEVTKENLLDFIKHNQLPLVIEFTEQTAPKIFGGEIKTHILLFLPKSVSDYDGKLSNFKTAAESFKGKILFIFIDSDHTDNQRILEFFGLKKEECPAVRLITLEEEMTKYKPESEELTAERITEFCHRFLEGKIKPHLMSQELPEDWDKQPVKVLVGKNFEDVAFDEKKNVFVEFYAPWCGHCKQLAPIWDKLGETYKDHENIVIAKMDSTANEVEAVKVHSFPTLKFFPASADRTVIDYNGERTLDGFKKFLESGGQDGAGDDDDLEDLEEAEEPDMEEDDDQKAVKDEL

outcome, inactive:
CN(C1=NC(=O)C(CC(=O)Nc2ccc(Br)cc2)S1)c1ccc(O)cc1 (centres undefined)
CCOc1ccc(C(=O)NCC(=O)OCC(=O)N(C)CC(=O)Nc2ccccc2CC)cc1OCC
O=C(c1ccc(S(=O)(=O)N2CCCCC2)cc1)N1CCN(Cc2ccc3c(c2)OCO3)CC1
Cc1cc(Cl)ccc1OCc1n[nH]c(=S)n1C1CCCCC1
O=C(N/N=C/c1ccc(O)cc1)NC12CC3CC(CC(C3)C1)C2
CC(NC(=O)COC(=O)Cc1ccccc1[N+](=O)[O-])c1ccccc1 (centres undefined)
O=C(CCc1ccc(O)cc1)NN=Cc1cc(Br)ccc1O
Cc1c(O)ccc2c(CN3CCN(Cc4ccccc4)CC3)cc(=O)oc12
COc1ccc(CN(C)C[C@@H]2Oc3ccc(NC(=O)Nc4ccccc4)cc3CC(=O)N([C@H](C)CO)C[C@@H]2C)cc1
S=C(NCCN1CCOCC1)Nc1ccc(Br)cc1
O=C(CCN1C(=O)C2C3C=CC(C4CC34)C2C1=O)Oc1ccccc1 (centres undefined)
CCCCNC(=O)N1CCN(C(=O)C2CCCO2)CC1 (centres undefined)
Cc1ccc(N(Cc2ccccc2)C(=O)c2cccc(S(=O)(=O)N3CC(C)OC(C)C3)c2)cc1 (centres undefined)
NC(=O)c1nsc(C(=O)N(CC(=O)NCc2ccc(F)cc2)Cc2ccco2)c1N
CCOc1ccc(CCN2C(=O)C(=O)N([C@@H](CC(C)C)CN3CCC[C@@H]3CN3C(=O)C(=O)NC[C@@H]3Cc3ccccc3)C[C@@H]2Cc2ccc(O)cc2)cc1
COc1ccc(CCNC(=O)c2cc(S(=O)(=O)N(C)C)ccc2N2CCCC2)cc1
Cc1sc(NC(=O)CCl)c(C(=O)c2ccccc2)c1C
COc1ccc(C2c3ccc(O)cc3Oc3ncn(Cc4ccco4)c(=N)c32)cc1OC (centres undefined)
Cc1ccc(NC2(c3nnnn3CCOC(=O)Nc3ccc(Cl)cc3)CCCCC2)cc1
CN(C)c1ccc(/C=C/C(=O)c2ccc(O)cc2)cc1[N+](=O)[O-]
O=C1N[C@@H](Cc2c[nH]c3ccccc23)COC(=O)[C@@H](Cc2ccc(F)cc2)C/C=C\C[C@H]1CC(=O)N(CCO)Cc1ccccc1
Cc1[nH][nH]c(=O)c1C(c1c(C)[nH][nH]c1=O)c1cn(Cc2ccccc2Cl)c2ccccc12

Activity change, negative = inhibition, inactive:
CC[C@]12c3[nH]c4cc(-c5ccco5)ccc4c3CCN1C(=O)[C@@H](CC(=O)NCCCOC)C[C@@H]2C(=O)N1CCN(C(=O)C2CC2)CC1 0.067% [at 2.1 µM]
COc1ccc(C[C@@H]2OC3(C=CC(=O)C=C3)O[C@H]2Cc2ccc(OC)cc2)cc1 -2.56% [at 2.1 µM]

— PubChem BioAssay AID602350 (Broad Institute, 2012)
